From PubChem
Only some compounds are listed: those with a hit (about 1.8% of all), similar ones and a draw of the others.
GALR2 ag – GALR2 (human) receptor agonism. 140,000 compounds, 0.48% hits. GALR2-expressing cells, agonist activation read-out. AID 803. activation, % (concentration not given with the values). O43603; in the data active means activation above about 5%, passing the limit was not always enough;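 further: 0% = vehicle buffer wells and 100% = reference agonist at full effect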
Target sequence (O43603 whole entry, looked up): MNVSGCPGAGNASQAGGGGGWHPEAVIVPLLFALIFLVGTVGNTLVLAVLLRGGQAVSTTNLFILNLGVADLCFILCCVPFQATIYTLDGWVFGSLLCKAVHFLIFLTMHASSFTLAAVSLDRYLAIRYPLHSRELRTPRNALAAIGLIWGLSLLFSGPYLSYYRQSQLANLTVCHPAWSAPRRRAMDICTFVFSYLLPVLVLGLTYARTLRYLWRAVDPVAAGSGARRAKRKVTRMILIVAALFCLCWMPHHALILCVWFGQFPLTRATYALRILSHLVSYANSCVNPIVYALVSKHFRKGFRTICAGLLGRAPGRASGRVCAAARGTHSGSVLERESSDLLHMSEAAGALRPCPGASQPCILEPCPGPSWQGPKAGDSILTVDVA
S1P2 antag – antagonists of human S1P2 receptor. O95136. cell-based S1P2 antagonist assay, inhibition at 5 uM. inhibition, % at 5 µM. 97,000 compounds, 0.21% hits. AID 736; in the data active means inhibition above about 45%;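 further: CRE beta-lactamase reporter cells expressing human S1P2 stimulated with S1P; 0% = agonist at EC80 alone and 100% = agonist plus reference antagonist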
MRP reversal – compounds reversing MRP-mediated drug resistance. H69AR cells + 2 uM doxorubicin, CellTiter-Glo, 72 h. differential viability (reversal), % at 10 µM. 85,000 compounds, 0.04% hits;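 active means viability drop by adding the cancer drug above about 55%, with treated viability meeting a 40% cutoff, limit read from the data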;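 further: viability without doxorubicin minus viability with 2 µM doxorubicin for each compound; larger differential means the compound sensitizes cells more to doxorubicin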
GALR2 blocker – GALR2 (human) receptor antagonism. O43603. GALR2-expressing cells, antagonist mode. inhibition, % at 4 µM. 140,000 compounds, 0.39% hits; in the data active means inhibition above about 27%;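 further: cells stimulated with galanin 1-16 at roughly its EC80; 0% = agonist challenge control and 100% = basal control without agonist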
S1P2 ag – S1P2 (human) receptor agonism | O95136 | S1P2-expressing cell line, agonist reporter read-out | activation, % at 4.5 µM | 97,000 compounds, 0.46% hits; in the data active means activation above about 16%;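 further: 0% = vehicle low control and 100% = maximal reference agonist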
MRP-1 activ – activates MRP-1. H69AR cells + doxorubicin, viability rescue, CellTiter-Glo. viability increase, % at 10 µM. 140,000 compounds, 0.61% hits;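 active means viability gain under doxorubicin at or above a set limit, the compound median plus 3 SD, cut at about 4.7% in these data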;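 further: MRP-1 overexpressing cells given doxorubicin 25 µM after compound pretreatment; 18-22 h compound pretreatment then 72 h with doxorubicin before readout; 0% = doxorubicin-only wells and 100% = vehicle-treated cells without doxorubicin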
Active calls of the source: *.

What do the screens show for `COc1cc(-c2nnc(COC(=O)C3c4ccccc4Oc4ccccc43)o2)cc(OC)c1OC`?
GALR2 ag: -1; S1P2 antag: -20; MRP reversal: -1; GALR2 blocker: 8; S1P2 ag: 1; MRP-1 activ: 1

What do the screens show for `CC(NC(=O)c1cccs1)c1n[nH]c(=S)n1C` (stereo not drawn)?
GALR2 ag: -1; GALR2 blocker: -3; MRP-1 activ: 2

Results for O=C1N=C(c2ccccc2)S/C1=C\c1cccs1 ?
GALR2 ag: -4; S1P2 antag: -3; MRP reversal: -12; GALR2 blocker: 2; S1P2 ag: -5; MRP-1 activ: 6.7*

Results for COc1ccc(CN2CCN(S(=O)(=O)c3ccc(NC(C)=O)cc3)CC2)cc1OC ?
GALR2 ag: 1; S1P2 antag: 6; MRP reversal: -9; GALR2 blocker: 14; S1P2 ag: 1; MRP-1 activ: -4

Results for OCCN1CCN(c2ncnc3c2sc2nc(N4CCOCC4)c4c(c23)CCC4)CC1 ?
GALR2 ag: 2; MRP reversal: -2; GALR2 blocker: -6; MRP-1 activ: -3

What do the screens show for `CCOC(=O)C1=C(C)OC(N)=C(C#N)C1c1c(C)nn(-c2ccc(C)cc2)c1Cl` (stereo not drawn)?
GALR2 ag: -2; S1P2 antag: -11; MRP reversal: -13; GALR2 blocker: -8; S1P2 ag: -5; MRP-1 activ: -3

What do the screens show for `COc1ccc(N2CCN(c3nc(Cl)nc(N4CCOCC4)n3)CC2)cc1`?
GALR2 ag: -1; S1P2 antag: -16; MRP reversal: -8; GALR2 blocker: -3; S1P2 ag: 0; MRP-1 activ: 8.8*

Results for O=C(CCCCn1c(=O)c2ccccc2n(CC(=O)Nc2ccccc2)c1=O)NCc1ccco1 ?
GALR2 ag: -3; S1P2 antag: 7; MRP reversal: 6; GALR2 blocker: -1; S1P2 ag: -3; MRP-1 activ: -1

How did CCOC(=O)c1nnc(-c2ccc(C)cc2)nc1Oc1ccc(Cl)cc1Cl do in these assays?
GALR2 ag: -1; S1P2 antag: 11; GALR2 blocker: 3; S1P2 ag: -5; MRP-1 activ: 5.0*

How did Cc1c(C#N)c(N)nc2c3c(sc12)NC(=O)CC3c1ccc(F)cc1 (stereo not drawn) do in these assays?
GALR2 ag: -1; GALR2 blocker: -5; MRP-1 activ: -4

What do the screens show for `CC(C)Cn1c(N)c(C(=O)COC(=O)c2ccncc2)c(=O)n(C)c1=O`?
GALR2 ag: -1; S1P2 antag: -13; MRP reversal: 2; GALR2 blocker: 2; S1P2 ag: -3; MRP-1 activ: -2

How did Cc1ccc(C2CC(=O)c3cnc(N4CCc5ccccc5C4)nc3C2)cc1 (stereo not drawn) do in these assays?
GALR2 ag: -4; S1P2 antag: 3; MRP reversal: 11; GALR2 blocker: -5; S1P2 ag: 581*; MRP-1 activ: -4

How did CCOC(=O)c1c(C)nc2sc(C(=O)Nc3ccc(OC)cc3)c(N)c2c1-c1ccc(OC)cc1 do in these assays?
GALR2 ag: -3; S1P2 antag: -7; GALR2 blocker: -1; S1P2 ag: -2; MRP-1 activ: -4

How did CCOC(=O)c1c(Nc2ccccc2)sc(/C=C2\C=Nc3ccccc32)c1O do in these assays?
GALR2 ag: 0; S1P2 antag: -54; MRP reversal: -17; GALR2 blocker: -14; S1P2 ag: 0; MRP-1 activ: -1

Results for O=C(CCN1C(=O)/C(=C/c2ccc(F)cc2)SC1=S)NNC(=O)c1cccnc1 ?
GALR2 ag: 1; GALR2 blocker: -16; MRP-1 activ: 4

Results for CCOC(=O)N1CCN(c2nc(-c3ccco3)cc(C(F)(F)F)n2)CC1 ?
GALR2 ag: -2; S1P2 antag: 11; MRP reversal: 5; GALR2 blocker: -4; S1P2 ag: -5; MRP-1 activ: -1

What do the screens show for `CCCn1c(C)cc(/C=C(\C#N)C(=O)OCC(=O)Nc2ccc(OC)c(Cl)c2)c1C`?
GALR2 ag: -1; GALR2 blocker: -11; MRP-1 activ: 9.4*

How did O=C(CCc1ccccc1)N/N=C/c1cc(Br)ccc1O do in these assays?
GALR2 ag: -1; GALR2 blocker: 6; MRP-1 activ: 6.4*

What do the screens show for `COc1cc(C(c2nnnn2C2CCCC2)N2CCN(C)CC2)cc(OC)c1OC` (stereo not drawn)?
GALR2 ag: -2; S1P2 antag: 4; MRP reversal: -1; GALR2 blocker: 0; S1P2 ag: 1; MRP-1 activ: -2

How did CCCC(=O)Nc1nc(-c2ccc3c(c2)OCCO3)cs1 do in these assays?
GALR2 ag: -2; S1P2 antag: 13; GALR2 blocker: 7; S1P2 ag: -7; MRP-1 activ: 0

What do the screens show for `CC(/C=N\NC(=O)CN1CCN(S(=O)(=O)c2ccc(C)cc2)CC1)=C\c1ccccc1`?
GALR2 ag: 0; GALR2 blocker: -7; MRP-1 activ: 5.8*

Results for CN(C)c1ccc(/C=N/NC(=O)C(O)(c2ccccc2)c2ccccc2)o1 ?
GALR2 ag: -1; S1P2 antag: -11; GALR2 blocker: -5; S1P2 ag: -3; MRP-1 activ: -1

Results for CC(=O)Nc1ccc(-n2c(C)nc(=O)c(-c3ccccc3)c2C)cc1 ?
GALR2 ag: -3; S1P2 antag: 10; MRP reversal: -8; GALR2 blocker: 2; S1P2 ag: 1; MRP-1 activ: 11*

What do the screens show for `Brc1ccc2[nH]c3nc(SCCN4CCOCC4)nnc3c2c1`?
GALR2 ag: 0; S1P2 antag: -23; MRP reversal: 6; GALR2 blocker: 5; S1P2 ag: 16*

Results for CCc1nc(NCCCCCO)c2nnn(Cc3ccccc3F)c2n1 ?
GALR2 ag: -3; S1P2 antag: -37; MRP reversal: -4; GALR2 blocker: -13; S1P2 ag: 0; MRP-1 activ: -1

Results for CC(C)CCOc1ncnc2c1sc1nc3c(cc12)CSC(C)(C)C3 ?
GALR2 ag: -3; S1P2 antag: -2; MRP reversal: -5; GALR2 blocker: 3; S1P2 ag: -9; MRP-1 activ: 6.3*

How did COCCn1nnnc1CN1CCN2CCCC2C1 (stereo not drawn) do in these assays?
GALR2 ag: -1; S1P2 antag: 10; MRP reversal: -4; GALR2 blocker: -4; S1P2 ag: 43*; MRP-1 activ: -3

What do the screens show for `Cc1ccc(S(=O)(=O)NCC(=O)NCc2ccncc2)cc1`?
GALR2 ag: -1; S1P2 antag: -4; MRP reversal: 3; GALR2 blocker: 11; S1P2 ag: 1; MRP-1 activ: -2

How did Cc1ccc(S(=O)(=O)N2CCC(C(=O)N[C@@H](C)C(=O)Nc3ccc4c(c3)OCO4)CC2)cc1 do in these assays?
GALR2 ag: 0; S1P2 antag: 12; MRP reversal: 1; GALR2 blocker: -31; S1P2 ag: -5; MRP-1 activ: 6.2*

How did CC(=O)Cn1cnc2sc(-c3ccccc3)cc2c1=O do in these assays?
GALR2 ag: 1; S1P2 antag: 2; MRP reversal: -4; GALR2 blocker: 4; S1P2 ag: -1; MRP-1 activ: 0

Results for CCc1ccccc1NC(=O)CSc1nc2n[nH]c(C)c2c(=N)n1-c1ccc(OC)cc1 ?
GALR2 ag: -1; MRP reversal: 6; GALR2 blocker: 16; MRP-1 activ: -4
